Experimental findings from the supplement of paper PMC9492666 are described below.
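Further: breast cancer cell viability read out with the CCK-8 kit after co-treatment of each compound with the ferroptosis inducer RSL3.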

The test concerns MDA-MB-231. In words: relative cell viability, compound + RSL3, vs DMSO (fraction of DMSO control); higher = less growth inhibition. Particulars: 72 h.
`Cc1cc(C)c(S(=O)(=O)Nc2cccc(C(F)(F)F)c2)c(C)c1` + COC(=O)c1ccc([C@H]2c3[nH]c4ccccc4c3C[C@H](C(=O)OC)N2C(=O)CCl)cc1 [RSL3]: the relative cell viability was determined as 0.775.
For the compound `C=C(C)[C@@H]1CCC2=CC(=O)C[C@@H](C)[C@]2(C)C1` [Nootkatone] + COC(=O)c1ccc([C@H]2c3[nH]c4ccccc4c3C[C@H](C(=O)OC)N2C(=O)CCl)cc1 [RSL3], the relative cell viability came out at 0.613.
With `CCCCCCCCCCCCCCCC(=O)NCCO` [Palmidrol] + COC(=O)c1ccc([C@H]2c3[nH]c4ccccc4c3C[C@H](C(=O)OC)N2C(=O)CCl)cc1 [RSL3], the relative cell viability was determined as 0.77.
Take `CC(C)c1nc(N(C)S(C)(=O)=O)nc(-c2ccc(F)cc2)c1/C=C/[C@@H](O)C[C@@H](O)CC(=O)O` [Rosuvastatin] + COC(=O)c1ccc([C@H]2c3[nH]c4ccccc4c3C[C@H](C(=O)OC)N2C(=O)CCl)cc1 [RSL3]: the relative cell viability is 0.527.
For `O=C1c2cc(CO)cc(O)c2C(=O)c2c(O[C@@H]3O[C@H](CO)[C@@H](O)[C@H](O)[C@H]3O)cccc21` [Aloe-emodin-8-O-beta-D-glucopyranoside] + COC(=O)c1ccc([C@H]2c3[nH]c4ccccc4c3C[C@H](C(=O)OC)N2C(=O)CCl)cc1 [RSL3] the value was 0.544.
For `CCCc1cc(-c2nc(-c3ccc(NS(C)(=O)=O)cc3)cs2)ccn1` + COC(=O)c1ccc([C@H]2c3[nH]c4ccccc4c3C[C@H](C(=O)OC)N2C(=O)CCl)cc1 [RSL3] the value was 0.551; for `N[C@@H](Cc1c[nH]cn1)C(=O)O` [histidine] + COC(=O)c1ccc([C@H]2c3[nH]c4ccccc4c3C[C@H](C(=O)OC)N2C(=O)CCl)cc1 [RSL3], 0.673.
